Source: PubChem BioAssay (several laboratories)
tim10-1 inh: tim10-1 yeast growth inhibition. AID 463190. actives 2.2% (n = 330,000). S. cerevisiae tim10-1 ts strain growth, BacTiter-Glo, 24 h. inhibition, % at 20 µM;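 active means inhibition of at least 40%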;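 further: mutant grown at 25 °C; 0% = DMSO wells with yeast and 100% = wells holding no yeast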
NALP1 inh: inhibitors of NALP1 inflammasome in yeast; actives 0.61% (n = 280,000); inhibition, % at 10 µM; AID 2071; S. cerevisiae NALP1/ASC/caspase-1 growth, X-gal OD620, 72 h; in the data active means inhibition mostly above about 24%, no sharp cut-off; inactive means mostly below about 32%
NALP3 yeast inh: inhibitors of NALP3 inflammasome in yeast; Yeast reconstituted NLRP3/ASC/caspase-1, beta-gal luminescence, 24 h; inhibition, % at 10 µM; actives 0.39% (n = 330,000);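 active means inhibition of 50% or more; inactive means inhibition below 50%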;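 further: plate controls were induced DMSO wells for no effect and uninduced yeast grown without galactose for full effect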
tim23-1 inh: tim23-1 yeast growth inhibition; inhibition, % at 20 µM; actives 1.3% (n = 330,000); S. cerevisiae tim23-1 growth, BacTiter-Glo luminescence, 24 h;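 active means growth inhibition of the mutant yeast at or above 50%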;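 further: temperature-sensitive mutant grown at 25 °C; plate controls were DMSO-treated mutant yeast for no effect and medium wells lacking yeast for full effect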
V-ATPase pHluor: alters yeast V-ATPase proton transport; S. cerevisiae, pHLuorin cytosolic pH fluorescence; actives 0.37% (n = 350,000); response, % at 10 µM; in the data active means response mostly above about 7.3%, no sharp cut-off; inactive means mostly below about 5.4%; further: actives read high
TIM10 inh: growth inhibitors of TIM10 yeast strain. inhibition, % at 10 µM. S. cerevisiae TIM10 strain growth, BacTiter-Glo luminescence, 24 h. AID 463195. actives 1.4% (n = 330,000);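 active means inhibition of 40% or more at the single tested concentration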;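 further: wild-type TIM10 isogenic control strain grown at permissive 25 °C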
tim10-1 confirm: tim10-1 yeast growth inhibition, confirmed; shares compounds with tim10-1 inh; S. cerevisiae tim10-1 ts strain growth, BacTiter-Glo, 24 h; inhibition, % at 20 µM; actives 56% (n = 7,400);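 active means inhibition of yeast growth at or above a set limit in either of two repeat tests at 20 µM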;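 further: tim10-1 mutant grown at permissive 25 °C to find synthetic lethal compounds; 0% = DMSO yeast wells and 100% = medium wells without yeast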
TIM10 conf: TIM10 yeast growth inhibition, confirmed | shares compounds with TIM10 inh | S. cerevisiae tim10 strain growth, BacTiter-Glo luminescence, 24 h | inhibition, % at 10 µM | actives 63% (n = 4,600) | AID 463215;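 active means inhibition of yeast growth at or above a set limit in either of two replicates at 10 µM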;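 further: this counterscreen used the strain with wild-type TIM10; 0% = yeast with DMSO and 100% = medium wells lacking yeast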
tim23-1 confirm: confirmation of tim23-1 mutant yeast growth inhibitors; inhibition, % at 20 µM; S. cerevisiae tim23-1 growth, BacTiter-Glo luminescence, 24 h; actives 83% (n = 4,400); shares compounds with tim23-1 inh;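 active means inhibition above about 39% in either of two replicate wells at 20 µM, limit read from the data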;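 further: temperature-sensitive tim23-1 mutant grown at 25 °C; 0% = DMSO wells with yeast and 100% = medium wells without yeast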
* marks the source's active call; other numbers are inactive results; nt = no result given. The list is not random: actives were taken first. Their share in the collection is about 4.2%.

SMILES | tim10-1 inh | NALP1 inh | NALP3 yeast inh | tim23-1 inh | V-ATPase pHluor | TIM10 inh | tim10-1 confirm | TIM10 conf | tim23-1 confirm
Cc1sc2ncnc(N3CCOCC3)c2c1C | 17 | 2 | 15 | 8 | 3 | 11 | nt | nt | nt
CSc1nc(-c2ccccc2)nc(NC(C)=O)c1C(C)=O | 3 | -4 | 23 | 26 | -1 | 8 | nt | nt | nt
O=C(COc1cccc(NC(=O)c2cccs2)c1)c1ccc(F)cc1 | 46* | 27 | 15 | 53* | 1 | 62* | 40* | -16 | 76*
COc1ccccc1C/C(N)=N/OC(=O)COc1cc(C)cc(C)c1C | 65* | 6 | -3 | 78* | nt | 73* | 70* | 68* | 81*
N/C(Cc1ccc([N+](=O)[O-])cc1)=N\OC(=O)c1cccc(Br)c1 | 70* | 16 | 19 | 91* | -3 | 95* | 43* | 95* | 86*
O=C(NCCCN1CCOCC1)c1ccc(Sc2cccc(Cl)c2)c([N+](=O)[O-])c1 | 18 | 13 | 4 | -15 | 2 | 8 | nt | nt | nt
O=S(=O)(c1ccc2c(c1)OCCO2)N1CCN(Cc2ccc3c(c2)OCO3)CC1 | 47* | 4 | 9 | 60* | 3 | 50* | 46* | 51* | 63*
CCC(=O)NC(c1ccco1)c1cc(Cl)c2cccnc2c1O (centres undefined) | 40 | 8 | -25 | 46 | -2 | 1 | 28 | nt | nt
COc1ccc(CCNS(=O)(=O)c2ccc3c(c2)OCCO3)cc1 | 50* | -5 | 14 | 59* | -2 | 49* | 42* | -30 | 56*
COc1ccc(/C=N/NC(=O)CNc2n[nH]c(=O)[nH]c2=O)cc1OC | 11 | 25 | 11 | 6 | 2 | -14 | nt | nt | nt
O=C1c2cccc3c([N+](=O)[O-])ccc(c23)C(=O)N1c1ccccn1 | 94* | 5 | 7 | 80* | -28 | 77* | 89* | -8 | 77*
COCCN(C(=O)COC(=O)CCc1ccccc1OC)c1c(N)n(Cc2ccccc2)c(=O)[nH]c1=O | 3 | nt | 19 | 5 | 1 | -2 | nt | nt | nt
CC(C)(C)C1C/C(=C/c2ccccn2)C(=O)/C(=C/c2ccccn2)C1 (centres undefined) | 66* | -8 | 27 | 68* | 3 | 69* | 70* | 75* | 27
O=C1/C(=C/c2ccccn2)COc2ccccc21 | 54* | 17 | -1 | 76* | 5 | 64* | 68* | 75* | 72*
COc1ccccc1OC(C)C(=O)NNC(=S)NC1CCCC1 (centres undefined) | 10 | 10 | 5 | 9 | 1 | 10 | nt | nt | nt
COC(C(=O)Nc1ccnn1C1CCN(Cc2cnn(C)c2)CC1)c1ccccc1 (centres undefined) | -22 | 13 | 7 | -12 | -1 | -2 | nt | nt | nt
CC1CN(CCOCCSc2ccccc2)CC(C)O1 (centres undefined) | -10 | 10 | 11 | -15 | 2 | -6 | nt | nt | nt
CCN(CC)c1ccc2c(c1)oc(=O)c1c(Cl)cc(=O)oc12 | 78* | 3 | 6 | 73* | -71 | 89* | 82* | 61* | 81*
C/C(=N\Nc1nc(C)cc(-c2ccccc2)n1)c1ccc(C)o1 | 49* | 21 | 11 | 52* | 6 | 45* | 32* | 8 | 49*
COc1cccc(/C=C2\C(=O)N(c3cccc(C)c3)C(=O)c3ccccc32)c1 | 43* | 36 | 0 | 75* | 1 | 41* | 46* | 46* | 68*
CCOC(=O)Oc1ccc2c(=O)c(Oc3cccc(C)c3)coc2c1 | 56* | -8 | -28 | 55* | -2 | 41* | 48* | 41* | 59*
COc1ccc(-n2c(COc3ccccc3)nnc2SCc2ccc(C#N)cc2)cc1 | 29 | -2 | 3 | 37 | -4 | 32 | nt | nt | nt
CC(CN1CCOCC1)OC(=O)C(c1ccccc1)c1ccccc1 (centres undefined) | 5 | 2 | -2 | -9 | 1 | -3 | nt | nt | nt
COc1ccc(C(=O)/C=C2/C(=O)Nc3ccccc32)cc1 | 84* | 14 | 38 | 88* | -4 | 91* | 88* | 80* | 85*
N#Cc1c(Nc2ccccc2)sc(C(=O)c2ccccc2)c1N | 11 | 26 | 28 | 18 | 5 | 26 | nt | nt | nt
SMILES | tim10-1 inh | NALP1 inh | NALP3 yeast inh | tim23-1 inh | V-ATPase pHluor | TIM10 inh | tim10-1 confirm | TIM10 conf | tim23-1 confirm
CCC(=O)Nc1ccc(C(=O)OCc2ccc(Cl)c(Cl)c2)cc1 | 10 | 6 | 16 | 3 | 0 | 4 | nt | nt | nt
Cc1ccc(C2=NOC(=O)/C2=C\c2ccc(C)o2)cc1 | 59* | 9 | 30 | 79* | 5 | 45* | 39* | 39* | 80*
COc1ccc(C(=O)c2coc3c2C(=O)C(=O)c2ccccc2-3)cc1 | 94* | 10 | 25 | 85* | 1 | 94* | 93* | 97* | 93*
CCOc1ccc(Br)cc1C1=NN(C(C)=O)C(c2ccc([N+](=O)[O-])s2)O1 (centres undefined) | 64* | 8 | 16 | 83* | 0 | 45* | 71* | 55* | 65*
CC(=O)c1cccc2c(O)c(C3=Nc4ccccc4C3=O)[nH]c12 | 73* | 12 | 9 | 88* | 7 | 63* | 57* | -28 | 90*
O=C(Nc1ccc(OC(F)F)c(Cl)c1)c1cccc(OC(F)F)c1 | 71* | -18 | -36 | 71* | 5 | 63* | 63* | 59* | 76*
CN(C)c1nc(N/N=C/c2ccccc2O)nc(Nc2ccc(F)cc2)n1 | 47* | 0 | 12 | 59* | 2 | 19 | 37* | nt | 67*
Cc1ccc(CS(=O)(=O)c2ccc(C(=O)N3CCCCC3)cc2[N+](=O)[O-])cc1 | 24 | -5 | 24 | 24 | 2 | 19 | nt | nt | nt
Cc1ccc(S(=O)(=O)Nc2ccc(Br)cc2/C=N/n2cnnc2)cc1 | 41* | -7 | 35 | 77* | 3 | 27 | 35* | nt | 72*
Cc1ccccc1/C=C1\C(=O)Nc2ccc(F)cc21 | 44* | 34 | 33 | 53* | 0 | 26 | 38* | nt | 61*
Cc1[nH]c2ccccc2c1N=Nc1ccc(F)cc1 | 63* | 8 | 14 | 70* | -1 | 30 | 30 | nt | -88
CCCn1c(C(C)NC(=O)c2ccccc2)nc2ccccc21 (centres undefined) | nt | -137 | nt | nt | -1 | nt | nt | nt | nt
CCOC(=O)N1CCN(c2ncnc3scc(-c4ccc(Cl)cc4)c23)CC1 | 46* | -11 | 17 | 57* | -2 | 32 | 40* | nt | 44*
CCOc1cccc(C(=O)Nc2nccs2)c1 | 8 | 33 | 36 | 40 | 2 | 38 | nt | nt | nt
Oc1c(C(Nc2ccccn2)c2cccnc2)cc(Cl)c2cccnc12 (centres undefined) | 20 | 22 | 31 | 49 | -2 | 33 | nt | nt | nt
